In PubChem BioAssay one finds composite z-score data, which are given here for 35 compounds.

The experiment is described as follows: probe aNOTCH3 binding on compound microarray – biochemical, small-molecule microarray, 635/667 nm fluorescence, primary screen (AID 1120).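 Also: probe is a biotin-tagged antibody raised against NOTCH3 rather than NOTCH3 protein; score merges spot fluorescence near 667 nm with spot signal to noise.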 The note with it: higher = more signal.
For `COC(=O)c1c2oc(c1C(=O)OC)C(=O)N(Cc1ccccc1)Cc1cn(nn1)C[C@H](Cc1ccccc1)NC(=O)N[C@H](CO)CC2`, the composite z-score was -0.0918.

Consider `O=C1O[C@H](c2ccccc2)[C@H](c2ccccc2)N2[C@H]1[C@@H](C(=O)Nc1nc3ccccc3s1)[C@]1(C(=O)Nc3ccc(C#CC4(O)CCCCCC4)cc31)[C@H]2c1ccccc1OCCO`, for which the composite z-score stood at 0.0459. With `O=C1O[C@@H](c2ccccc2)[C@@H](c2ccccc2)N2[C@@H](c3ccccc3OCCO)[C@]3(C(=O)Nc4ccc(C#CCCO)cc43)[C@@H](C(=O)N3CCCCCCC3)[C@H]12` the figure was 2.26; with `CC(C)N1CC=CC23O[C@@H]4C=CCOC(=O)[C@@H]4[C@H]2C(=O)N(CCCO)[C@@H]3C1=O` (stereo not given in full), -0.145; with `COc1ccc([Si](C)(C)[C@@H]2[C@@H](CC(=O)N(CCO)Cc3ccccc3)O[C@]3(C(=O)N(Cc4cccc(N5CCOC5=O)c4)c4ccccc43)[C@H]2C)cc1`, -0.269.

The compound `COC(=O)[C@@]1(Cc2ccc(F)cc2)[C@H]2c3cc(C(=O)N4CCCC4)n(CCN4CNCC4=O)c3C[C@H]2CN1C(=O)c1ccccc1` displayed a composite z-score of 0.323. To `C=C[C@@H](COC(C)=O)N(C(=O)OC(C)(C)C)S(=O)(=O)c1ccc(Br)cc1` belongs 0.0494; to `CN(C)C(=O)[C@]1(CCS(=O)(=O)c2ccccc2)N=C(c2ccc(OCCCO)cc2)O[C@@H]1c1ccccc1N=[N+]=[N-]`, 0.545; to `O=C1NC(=O)C2C1C=CC(C(O)c1ccco1)N2Nc1ccccn1` (stereo not given), -0.133. With `C=CC[C@]1(C(=O)NCCN2CCOCC2)N=C(c2ccc(OCCCO)cc2)O[C@H]1c1ccccc1CN=[N+]=[N-]` the figure was -0.273; with `CCOC(=O)C[C@H]1[C@H](OC(=O)c2ccccc2-c2ccccc2)[C@@H](NC(=O)c2ccc(-c3ccccc3)cc2)c2cc(OCCCO)ccc2N1C(=O)c1ccc2ccccc2n1`, 0.0715.

In the case of `CCCC[C@@H](O)C1=C(COc2ccccc2)C[C@H]2C(=O)N(C)C(=O)[C@H]2[C@H]1CO`, the composite z-score was -0.201. For the compound `COCCOC(=O)N1C(=O)[C@@]2(c3cc(C#Cc4ccc(OC)cc4)ccc31)[C@H](C(=O)Nc1nc3ccccc3s1)[C@H]1C(=O)O[C@H](c3ccccc3)[C@H](c3ccccc3)N1[C@@H]2c1ccc(O)cc1`, the composite z-score was 0.214. Turning to `COC1OC[C@]2(C)[C@H]3C4=C(CN2C(=O)OC(C)(C)C)[C@H](C)C(CO)C(CO)C4CC[C@@H]13` (stereo not given in full), the composite z-score is 0.239.

With `COCCCNC(=O)[C@]1(CCS(=O)(=O)c2ccccc2)N=C(c2ccc(OCCCO)cc2)O[C@@H]1c1ccccc1N=[N+]=[N-]`, the composite z-score was 0.486. To `CCCNC(=O)[C@@]1(c2ccc([N+](=O)[O-])cc2)CC(=O)N(C2CCCCC2)[C@@H]1c1ccc(CO)cc1` belongs 0.135. With `[N-]=[N+]=NCc1ccccc1C[C@@]1(C(=O)N2CCOCC2)N=C(c2ccc(OCCCO)cc2)O[C@@H]1c1ccccc1` the figure was 0.056; with `NC(N)=NCCCn1cc(CNC(=O)[C@@H](N)Cc2ccccc2)nn1`, 0.0126.

Regarding `COC(=O)[C@@]1(Cc2ccc(OC)cc2)[C@H]2c3cc(C(=O)N(C)C)n(CCO)c3C[C@H]2CN1C(=O)c1ccccc1`, the composite z-score is -0.102. With `COCCCNC(=O)[C@@]1(Cc2ccccc2CN=[N+]=[N-])N=C(c2ccc(OCCCO)cc2)O[C@H]1c1ccccc1` the figure was 0.269; with `C=C[C@@H](OC)[C@H](OC(=O)Nc1ccc(SC)cc1)c1ccc(O)c(F)c1`, 0.0337; with `CCCCCCCCCCC(O)C1C=CC2C(=O)N(C)C(=O)C2N1Nc1ccc([N+](=O)[O-])cc1[N+](=O)[O-]` (stereo not given), 0.0668. To `O=C(NCc1ccccc1)[C@@H]1c2ccccc2C(=O)N(Cc2ccccc2C(F)(F)F)[C@H]1c1ccc(CO)cc1` belongs -0.232; to `COCCOC(=O)N1C(=O)[C@@]2(c3cc(C#CCCO)ccc31)[C@H](C(=O)Nc1nc3ccccc3s1)[C@H]1C(=O)O[C@H](c3ccccc3)[C@H](c3ccccc3)N1[C@@H]2c1ccccc1OCCO`, 0.436.

Consider `COCCOC(=O)N1C(=O)[C@@]2(c3cc(C#CCC(C(=O)OC)C(=O)OC)ccc31)[C@H](C(=O)N1CCc3cc(OC)c(OC)cc3C1)[C@H]1C(=O)O[C@H](c3ccccc3)[C@H](c3ccccc3)N1[C@@H]2c1ccc(OCCO)cc1`, for which the composite z-score amounted to 0.15. As for `COc1ccc(CCNC(=O)[C@@]2(Sc3ccc(C)cc3)CC(=O)N(C3Cc4ccccc4C3)[C@@H]2c2ccc(CO)cc2)cc1`, the composite z-score turned out to be 0.0522.

The compound `CC1=C([C@H](O)CCc2ccccc2)[C@H](CO)[C@@H]2C(=O)N(C)C(=O)[C@@H]2C1` came in with a composite z-score of 0.0313. With `COc1ccccc1CN1C(=O)c2ccccc2[C@@]2(Cc3ccccc3N(CC(F)(F)F)C2=O)[C@@H]1c1ccc(CO)cc1` the figure was -0.251.

On to `CC(C)(C)OC(=O)CC[C@]1(C(=O)NCc2ccccc2)N=C(c2ccc(OCCCO)cc2)O[C@H]1c1ccccc1CN=[N+]=[N-]`, for which the composite z-score stood at 0.526. As for `O=C(NCC(F)(F)F)[C@@H]1c2ccccc2C(=O)N(Cc2ccc(OC(F)(F)F)cc2)[C@H]1c1ccc(CO)cc1`, the composite z-score is -0.0647.

Turning to `COc1ccc([Si](C)(C)[C@H]2[C@H](CCn3cc([C@H](O)c4ccccc4)nn3)O[C@@]3(C(=O)N(Cc4ccc(N5C(=O)c6cccc7cccc5c67)cc4)c4ccccc43)[C@@H]2C)cc1`, the composite z-score was -0.165. To `CCCCCCc1nc(C2CC2)cc2c1[Si](C(C)C)(C(C)C)O[C@H]2c1ccccc1` belongs -0.0647; to `COc1cc2c(cc1OC)CN(C(=O)[C@@H]1[C@H]3C(=O)O[C@H](c4ccccc4)[C@H](c4ccccc4)N3[C@H](c3ccc(OCCO)cc3)[C@@]13C(=O)Nc1ccccc13)CC2`, 0.131; to `CCOC(=O)C[C@H]1[C@H](OC(=O)c2ccc(C(=O)c3ccccc3)cc2)[C@@H](NC(=O)Cc2ccc(OC)cc2)c2cc(OCCCO)ccc2N1C(=O)c1ccccc1`, 0.0203. Take `Cc1cc(C)c(C(O)C2C=CC3C(=O)NC(=O)C3N2Nc2ccc(Cl)cc2Cl)c(C)c1` (stereo not given): the composite z-score is 0.396.
